Compound activity as filed in PubChem BioAssay.
hgDAF12 agonist = activates the H. glycines DAF-12 receptor ligand-binding domain; activation, % at 6.8 µM; 370,000 compounds, 1.8% hits; HEK293 GAL4-hgDAF12 UAS-luciferase reporter, agonist luminescence; normalized to butyrate control;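 active = activation above a cutoff set at the mean of all screened compounds plus 3 SD, cut at about 10% in these data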;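 also: 0% = DMSO wells and 100% = sodium butyrate wells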
ssDAF-12 act = activates DAF-12 receptor from parasite S. stercoralis; HEK293 ssDAF-12/GRIP1 lit1-tk-luc reporter, luminescence; % of 3 µM dafachronic acid response; activation, % at 6.8 µM; 370,000 compounds, 1% hits; AID 652126;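 active = activation above the mean over all tested compounds plus 3 SD, cut at about 0.9% in these data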;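 also: 0% = DMSO-only wells and 100% = 3 µM delta7-dafachronic acid wells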
DAX1 inh-1 = blocks DAX1 repression of SF-1 activated StAR promoter. HEK293T StAR-luciferase reporter, SF-1/DAX-1 repression relief. inhibition, % at 6.8 µM. 370,000 compounds, 1.1% hits. AID 652010;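 active = inhibition above the mean over all tested compounds plus 3 SD, cut at about 3.6% in these data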;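 also: 0% = DAX-1 cells with DMSO and 100% = cells lacking DAX-1 with DMSO; higher inhibition means more luminescence from relief of DAX-1 repression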
hcDAF-12 act = H. contortus DAF-12 activation, primary screen. activation, % at 6.8 µM. HEK293 hcDAF-12 lit1-tk-luc reporter, luminescence; 0% DMSO, 100% Δ7-dafachronic acid. AID 652067. 370,000 compounds, 1.4% hits;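 active = activation above the mean of all tested compounds plus 3 SD, cut at about 5.5% in these data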;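 also: 100% = response to 3 µM Δ7-dafachronic acid high control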
DAX1 inh-2 = inhibits human nuclear receptor DAX1; HEK293 Gal4-DAX1 luciferase reporter, luminescence; inhibition, % at 6.75 µM; 340,000 compounds, 0.99% hits;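 active = inhibition above the mean over all tested compounds plus 3 SD, cut at about 4.2% in these data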;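 also: 0% = DAX1-transfected cells with DMSO and 100% = empty-vector control cells with DMSO; inhibition shows as a rise in luminescence from relieved DAX1 repression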
Target sequence (P51843 207-470 limits assumed): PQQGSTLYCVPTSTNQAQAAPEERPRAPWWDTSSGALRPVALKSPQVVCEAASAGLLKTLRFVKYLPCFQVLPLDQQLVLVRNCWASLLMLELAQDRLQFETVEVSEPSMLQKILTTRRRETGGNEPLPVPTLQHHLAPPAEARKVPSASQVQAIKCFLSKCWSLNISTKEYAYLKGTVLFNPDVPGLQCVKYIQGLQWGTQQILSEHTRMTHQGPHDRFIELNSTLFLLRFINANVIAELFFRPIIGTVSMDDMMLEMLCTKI
DAX1 inh confirm = confirmation of human DAX1 (NR0B1) inhibitors. shares compounds with DAX1 inh-1. HEK293T StAR-promoter luciferase reporter, SF-1/DAX-1 repression. inhibition, % at 6.8 µM. 2,400 compounds, 87% hits;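 active = inhibition above the average of every tested compound plus 3 SD, cut at about 3.8% in these data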;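 also: 0% = DAX-1 cells with DMSO and 100% = no DAX-1 control cells with DMSO; active compounds raise luminescence by relieving repression of the StAR reporter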
Target sequence (P51843 whole entry, looked up): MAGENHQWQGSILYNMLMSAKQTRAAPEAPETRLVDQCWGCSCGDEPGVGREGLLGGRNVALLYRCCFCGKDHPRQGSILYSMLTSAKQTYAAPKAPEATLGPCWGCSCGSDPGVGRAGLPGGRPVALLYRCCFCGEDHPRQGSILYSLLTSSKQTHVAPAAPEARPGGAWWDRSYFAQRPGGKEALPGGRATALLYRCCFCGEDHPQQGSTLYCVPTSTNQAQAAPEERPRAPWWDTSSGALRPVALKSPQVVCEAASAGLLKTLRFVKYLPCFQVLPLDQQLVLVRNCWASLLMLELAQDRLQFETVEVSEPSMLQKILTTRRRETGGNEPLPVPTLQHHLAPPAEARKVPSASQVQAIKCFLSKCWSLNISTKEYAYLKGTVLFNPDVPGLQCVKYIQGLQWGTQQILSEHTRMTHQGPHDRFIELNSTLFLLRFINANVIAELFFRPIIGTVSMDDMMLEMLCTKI
SF1 AF2mut Luc = nonselective inhibitor or artifact in SF-1 mutant DAX1 counter-screen. shares compounds with DAX1 inh-1. HEK293 StAR-luciferase, SF-1 AF2 mutant, luminescence. inhibition, % at 6.8 µM. 2,400 compounds, 78% hits. AID 652136;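 active = inhibition above the mean of all tested compounds plus 3 SD, cut at about 3% in these data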;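 also: 0% = DAX-1 transfected cells with DMSO and 100% = cells without DAX-1 with DMSO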
* = called active by the depositor. Only some compounds are listed: those with a hit (about 4.1% of all), similar ones and a draw of the others.

How did COc1ccc(OC)c(-c2nnc3n2N=C(c2ccc(OC)c(OC4CCOC4)c2)CS3)c1 (stereo unspecified) do in these assays?
hgDAF12 agonist: -3.0; ssDAF-12 act: -1.8; DAX1 inh-1: 4.9*; hcDAF-12 act: -4.2; DAX1 inh-2: -1.0; DAX1 inh confirm: 19.4*; SF1 AF2mut Luc: -9.8

Results for Cc1ccc(Cc2cnc(NC(=O)c3ccco3)s2)cc1 ?
hgDAF12 agonist: 13.2*; ssDAF-12 act: 0.9; DAX1 inh-1: 6.6*; hcDAF-12 act: 5.9*; DAX1 inh-2: -0.3; DAX1 inh confirm: 16.0*; SF1 AF2mut Luc: 5.2*

How did S=C(NCCc1ccccc1)Nc1ncccn1 do in these assays?
hgDAF12 agonist: 8.4; ssDAF-12 act: 0.1; DAX1 inh-1: 5.5*; hcDAF-12 act: 3.2; DAX1 inh-2: 1.5; DAX1 inh confirm: 3.9*; SF1 AF2mut Luc: 2.8

Results for O=C(Nc1ccc(Cl)cc1)Nc1ccc2c(c1)OCO2 ?
hgDAF12 agonist: 12.5*; ssDAF-12 act: 0.0; DAX1 inh-1: 6.4*; hcDAF-12 act: 5.7*; DAX1 inh-2: 1.4; DAX1 inh confirm: 8.7*; SF1 AF2mut Luc: 6.6*

Results for Cc1cc(NC(=O)c2nn(C)c(C)c2Br)no1 ?
hgDAF12 agonist: 2.2; ssDAF-12 act: -0.5; DAX1 inh-1: 4.6*; hcDAF-12 act: 2.6; DAX1 inh-2: 0.4; DAX1 inh confirm: 4.6*; SF1 AF2mut Luc: 5.2*

What do the screens show for `O=C(Nc1ccc2oc(-c3ccccc3Cl)nc2c1)c1ncn[nH]1`?
hgDAF12 agonist: 9.9; ssDAF-12 act: 0.3; DAX1 inh-1: 6.7*; hcDAF-12 act: 5.8*; DAX1 inh-2: 2.8; DAX1 inh confirm: 13.8*; SF1 AF2mut Luc: 7.9*

How did O=C(NCC1(N2CCCCC2)CCCCC1)c1ccc(NS(=O)(=O)c2ccccc2)cc1 do in these assays?
hgDAF12 agonist: 3.7; ssDAF-12 act: -0.1; DAX1 inh-1: 8.9*; hcDAF-12 act: 1.3; DAX1 inh-2: 2.7; DAX1 inh confirm: 9.0*; SF1 AF2mut Luc: 5.6*

What do the screens show for `O=C(CSc1nnc(SCc2cccc3ccccc23)s1)Nc1ccc(S(=O)(=O)Nc2nccs2)cc1`?
hgDAF12 agonist: 2.6; ssDAF-12 act: -1.1; DAX1 inh-1: 2.3; hcDAF-12 act: -1.5

What do the screens show for `O=C(O)c1ccc(N/N=C/c2ccc(-c3ccc(Cl)cc3Cl)o2)cc1`?
hgDAF12 agonist: 0.3; ssDAF-12 act: -1.3; DAX1 inh-1: 5.1*; hcDAF-12 act: 0.9; DAX1 inh-2: -2.6; DAX1 inh confirm: 14.5*; SF1 AF2mut Luc: 5.6*

Results for CNC(=O)C1=C(C)Nc2nc3ccccc3n2C1c1ccc(F)cc1 (stereo unspecified) ?
hgDAF12 agonist: 2.7; ssDAF-12 act: -1.0; DAX1 inh-1: -0.1; hcDAF-12 act: -0.9; DAX1 inh-2: 2.0

Results for O=C(Nc1ccc(F)cc1)Nc1ccc2c(c1)CCC2 ?
hgDAF12 agonist: 6.9; ssDAF-12 act: 0.1; DAX1 inh-1: 5.2*; hcDAF-12 act: -0.4; DAX1 inh-2: 1.9; DAX1 inh confirm: 4.2*; SF1 AF2mut Luc: 3.1*

What do the screens show for `CC(=O)Nc1ccc(NC(=O)CSc2cn(CC(=O)N3CCOCC3)c3ccccc23)cc1`?
hgDAF12 agonist: 2.0; ssDAF-12 act: -0.8; DAX1 inh-1: 1.0; hcDAF-12 act: -1.9; DAX1 inh-2: 1.4

Results for O=C(CSc1cc(Cl)ccc1Cl)N/N=C/c1ccc[nH]1 ?
hgDAF12 agonist: -6.8; ssDAF-12 act: -2.1; hcDAF-12 act: -4.9

What do the screens show for `COC(=O)/C=c1/sc2nc3ccccc3n2c1=O`?
hgDAF12 agonist: -0.2; ssDAF-12 act: -0.3; DAX1 inh-1: 0.5; hcDAF-12 act: 0.8; DAX1 inh-2: 0.6

How did Cc1sc2c(c1C)CN(Cc1ccncc1)CN2C(=O)c1ccco1 do in these assays?
hgDAF12 agonist: 4.8; ssDAF-12 act: -1.1; DAX1 inh-1: 0.7; hcDAF-12 act: 2.7; DAX1 inh-2: 1.2

Results for O=c1nc2onnc2c(C=NO)[nH]1 ?
hgDAF12 agonist: 0.7; ssDAF-12 act: -1.1; DAX1 inh-1: 0.9; hcDAF-12 act: 0.7; DAX1 inh-2: 1.2

What do the screens show for `COC(=O)C1CCCN(C(=O)C2CCN(S(=O)(=O)c3cccc4cccnc34)CC2)C1` (stereo unspecified)?
hgDAF12 agonist: 2.9; ssDAF-12 act: -1.6; DAX1 inh-1: 1.3; hcDAF-12 act: -5.0

What do the screens show for `CC1CCN(CCCNC(=O)CCc2nnc3n(CCc4ccccc4)c(=O)c4ccccc4n23)CC1`?
hgDAF12 agonist: -2.6; ssDAF-12 act: -1.4; DAX1 inh-1: 5.7*; hcDAF-12 act: 1.3; DAX1 inh-2: -0.1; DAX1 inh confirm: -1.5; SF1 AF2mut Luc: -0.2

What do the screens show for `CCOC(=O)N1CCN(C(=O)c2ccc3nc(N4CCC(C)CC4)sc3c2)CC1`?
hgDAF12 agonist: 0.3; ssDAF-12 act: -1.6; DAX1 inh-1: -1.2; hcDAF-12 act: -1.1; DAX1 inh-2: -1.9

Results for CSc1ccc(/C=C/C(=O)NC(=O)c2ccccc2O)cc1 ?
hgDAF12 agonist: 12.9*; ssDAF-12 act: -0.3; DAX1 inh-1: 4.9*; hcDAF-12 act: 4.4; DAX1 inh-2: 1.0; DAX1 inh confirm: 8.8*; SF1 AF2mut Luc: 5.8*

What do the screens show for `COc1ccc(-n2c(=O)c(NC(=O)c3ccccc3)c3n(c2=S)CCCCC3)cc1`?
hgDAF12 agonist: 0.0; ssDAF-12 act: -1.5; DAX1 inh-1: 4.9*; hcDAF-12 act: -1.8; DAX1 inh-2: 0.8; DAX1 inh confirm: -0.3; SF1 AF2mut Luc: -0.2

Results for Oc1ccc(C=NN=Cc2ccco2)c(O)c1 ?
hgDAF12 agonist: 9.4; ssDAF-12 act: -0.3; DAX1 inh-1: 4.6*; hcDAF-12 act: 1.3; DAX1 inh-2: 5.5*; DAX1 inh confirm: 7.2*; SF1 AF2mut Luc: 4.8*

Results for COc1ccc(S(=O)(=O)Nc2ccc(Cl)cn2)cc1 ?
hgDAF12 agonist: -3.7; ssDAF-12 act: -0.6; DAX1 inh-1: -0.6; hcDAF-12 act: -3.0; DAX1 inh-2: 3.5

Results for COc1ccc(NC(=O)C(c2ccc(C(F)(F)F)cc2)n2c(=O)c(-c3cc4ccccc4[nH]3)nc3ccccc32)cc1 (stereo unspecified) ?
hgDAF12 agonist: -2.9; ssDAF-12 act: -0.7; DAX1 inh-1: -0.3; hcDAF-12 act: -0.1

What do the screens show for `CC(C)c1ccc(/C=C2\SC(=O)N(CC(=O)NCCCn3ccnc3)C2=O)cc1`?
hgDAF12 agonist: 10.7*; ssDAF-12 act: 0.2; DAX1 inh-1: 6.8*; hcDAF-12 act: 3.5; DAX1 inh-2: 0.8; DAX1 inh confirm: 6.2*; SF1 AF2mut Luc: 6.5*

How did CCCCCCc1c[nH]c2ccc(O)c(-c3ccccc3)c12 do in these assays?
hgDAF12 agonist: -1.9; ssDAF-12 act: -1.2; DAX1 inh-1: 0.5; hcDAF-12 act: -1.9

What do the screens show for `CC1CC(C)(C)CC2(C1)NC(=O)N(CC(=O)N(C)Cc1nc3ccccc3c(=O)[nH]1)C2=O` (stereo unspecified)?
hgDAF12 agonist: -0.5; ssDAF-12 act: -0.5; DAX1 inh-1: -0.6; hcDAF-12 act: 0.8; DAX1 inh-2: 0.1
